Results as given in PMC12136788.
Substitutions are numbered along the chain they refer to. Over roughly 5,800 sequences, “enrichment r” has its median near 0.68; the highest 2% begin near 11. The list comes from a sample in which the highest values are over-represented; it also holds similar and randomly drawn sequences.

T1: UNK ZnF1-6 (called full-length) (human, UniProt Q9C0B0 30-357)
T1 sequence: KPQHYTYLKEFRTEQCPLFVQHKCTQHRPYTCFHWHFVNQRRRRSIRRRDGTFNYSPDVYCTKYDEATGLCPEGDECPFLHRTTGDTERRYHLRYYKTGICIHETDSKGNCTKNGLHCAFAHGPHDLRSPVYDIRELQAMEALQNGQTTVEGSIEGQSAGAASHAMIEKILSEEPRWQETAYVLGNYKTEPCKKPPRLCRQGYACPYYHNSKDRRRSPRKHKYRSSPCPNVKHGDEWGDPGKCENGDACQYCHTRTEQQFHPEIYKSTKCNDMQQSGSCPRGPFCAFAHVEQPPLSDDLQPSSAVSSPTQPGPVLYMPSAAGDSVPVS

B1: chr5:128187618:128187661:+|3pUTR|ENSG00000064651|msi1_unk|total|mutant (ssRNA)
RNA: GGGAGUUCUACAGUCCGACGAUCUCCUUUAUAAGUCAUUAAAAUAAUGUUUCAUCAAAUGGUUAAAUGGACCACUGGUUUCUCCGAGAAAUGUUUUCCGGCUUAAUUCAUUCAAUUGUCAAGUACACUCCGUCUUAAUACACUCAACAGAGGAUUGAGCAUCA
B2: chr1:159061598:159062691:-|three_prime_utr|ENSG00000163568|control|control|control (ssRNA)
RNA: GGGAGUUCUACAGUCCGACGAUCUCAAUCAGAUUGUAAGUUACCUGAAAGCUGCAGUUCACAGGCUCCUCUCUCCACCAAAUUAGGAUAGAAUAAUUGCUGGAUAAACAAAUUCAGAAUAUCAACAGAUGAUCACAAUAAACACAACAGAGGAUUGAGCAUCA
B3: chr10:95606323:95606429:-|3pUTR|ENSG00000059573|unk|total|mutant (ssRNA)
RNA: GGGAGUUCUACAGUCCGACGAUCCCAUGGCUGCUUUGUGUCACCUCAGUGACUUACAGUCCCCCUUGGCAUUCCGUUGGUACCCGAGCCAGUCAUCCUUAACAAAUCUUUUCACAUUUUAUUUCUUUCACAUGCCGUCAUCUUCAACAGAGGAUUGAGCAUCA
B4: chrX:107070192:107070425:-|CDS|ENSG00000089682|control|control|control (ssRNA)
RNA: GGGAGUUCUACAGUCCGACGAUCCGUUCUAGGAGCCAAAUGGCAGAAAAGGACUGGGAGGACCUCAACAUUUAGUAUUCUCUUAGUUUCCUUGCUUUCAGAAACAGUGUUCACAUCUUCAGCCAUGUAUGGCAUUCCCCAUCUCAACAGAGGAUUGAGCAUCA
B5: chr10:95606323:95606429:-|3pUTR|ENSG00000059573|unk|FALSE|bound_elsewhere (ssRNA)
RNA: B3 RNA with C73U, C74A, C83U, C84A, C134U, C135A
B6: chr14:106116634:106116941:-|CDS|ENSG00000211941|control|control|control (ssRNA)
RNA: GGGAGUUCUACAGUCCGACGAUCUGGAUCCGCCAGGCUCCAGGGAAGGGGCUGGAGUGGGUUUCAUACAUUAGUAGUAGUAGUAGUUACACAAACUACGCAGACUCUGUGAAGGGCCGAUUCACCAUCUCCAGAGACAACGCCCAACAGAGGAUUGAGCAUCA
B7: ENSG00000070961:be:win_4601|3pUTR|ENSG00000070961|bound_else_gene|NA|bound_elsewhere_windowed (ssRNA)
RNA: GGGAGUUCUACAGUCCGACGAUCUCAGACUAUCAAACUACAAGAGAACCUUAGUCUUUUUUGUUUUUGUCUAAACAUGUUAGUUUAGUGAUGUCUUGGUGAACUGUGAGUGAACUGUAUUGAUUUUUCUAAUCUUUAGAGACCCAACAGAGGAUUGAGCAUCA
B8: ENSG00000157823:stop:overlap|stop_codon|ENSG00000157823|stop_codon|NA|stop_codon (ssRNA)
RNA: GGGAGUUCUACAGUCCGACGAUCUCCGCUUCUACCAGCGUUUCAAGAAAUUCAACAGCAGAUUGUUCGAGAGACUUUCCAUCUAGUCCUCAAGCGGGAUGACAACAUCUGUAACUUCUUGGAGGGUGGAAGUUUGAUUGGUGGCAACAGAGGAUUGAGCAUCA
B9: chr13:42321371:42321394:+|3pUTR|ENSG00000023516|msi1_unk|FALSE|overlapping (ssRNA)
RNA: GGGAGUUCUACAGUCCGACGAUCUUCUGUUUAUGGUGUAAUCAUUCUGAGGUGAGGCUUUUCUUAUUUCCUUUGCAUUUUGCUAGAGCUGUGCUGAGUUCAGCAUUUGCUUAUUUAACCACUACAUAAUGACAGACCAGUUAUCAACAGAGGAUUGAGCAUCA
B10: chr8:23844609:23844711:-|3pUTR|ENSG00000159167|msi1|FALSE|unique (ssRNA)
RNA: GGGAGUUCUACAGUCCGACGAUCUUUAGGGGUGUUGACACACCAGUUUUGAGUGUACUGUGCCUGGUUUGAUUUUUUUAAAGUAGUUCCUAUUUUCUAUCCCCCUUAAAGAAAAUUGCAUGAAACUAGGCUUCUGUAAUCAAUCAACAGAGGAUUGAGCAUCA
B11: chr7:7573188:7573293:+|CDS|ENSG00000164654|unk|total|mutant (ssRNA)
RNA: GGGAGUUCUACAGUCCGACGAUCCCAUAUUUCCACGAUCGUGUUGCUUCCUUCUAUGAAGGUCAGGUUGCAAUAUGGGAUCUCCGAAAAUUUGAGAAGCCAGUUUUGACAUUGACUGAGCAACCAAAACCCUUAACAAAAGUACAACAGAGGAUUGAGCAUCA
B12: chrX:135156539:135157311:-|three_prime_utr|ENSG00000169551|control|control|control (ssRNA)
RNA: GGGAGUUCUACAGUCCGACGAUCUUUAUUCUGUUUAUCUUUCCUUUUAUGAGCAGUAAAGGGGCUGGUUUAACUUAAAAGGUUAGCUUAGUAAGCCUAAAUAGUAUUUUAUAUAUGACUUUUCUGGCAAAUCUAAUUGAGACACAACAGAGGAUUGAGCAUCA
B13: chr7:157269180:157269282:+|3pUTR|ENSG00000009335|unk|FALSE|unique (ssRNA)
RNA: GGGAGUUCUACAGUCCGACGAUCAUUUUAGGUUGUUUUAUGUUGAAUGUUCUAUAUCUUAUUAGUUAAUUUGUAUAUUUUAUUAGUAUUUUGGAAAUAGCAUAUCUGAGACUGAAGAGAAAUUGACAAUUCACUUAUUUGUGGCAACAGAGGAUUGAGCAUCA
B14: chr18:2804133:2804242:+|3pUTR|ENSG00000101596|unk|FALSE|unique (ssRNA)
RNA: GGGAGUUCUACAGUCCGACGAUCGGUUAAAGAGAAAUGACUUUUUAGGAACUAGACUUGAACGUAUAAUUAAUAUGUGGAACUAGUUUGCUUUUAUAAUUCAUUGUAUCAAGAAGGAGUCAUGUUUUAAAUCCAAGGCAUUGACAACAGAGGAUUGAGCAUCA
B15: chr7:157269180:157269282:+|3pUTR|ENSG00000009335|unk|total|mutant (ssRNA)
RNA: B13 RNA with U28C, A29C, U62C, A63C, U83C, A84C, U97C, A98C
B16: chr1:68475836:68475940:-|3pUTR|ENSG00000024526|unk|total|mutant (ssRNA)
RNA: GGGAGUUCUACAGUCCGACGAUCAUGCCCAGGGCCUAACUUACACUAAUUAAAUCUGAAUUUUGGGGAUGUUGUACCGGGAUCCGUAUUUUUUUUAAUCCCGGUGAUUCCAAUAUUCAGCCAACUGUGAGAAUCAAUGGCCUACAACAGAGGAUUGAGCAUCA
B17: chr1:68475836:68475940:-|3pUTR|ENSG00000024526|unk|FALSE|unique (ssRNA)
RNA: B16 RNA with C76U, C77A, C83U, C84A, C100U, C101A
B18: chr2:65312585:65312700:-|3pUTR|ENSG00000198369|unk|FALSE|unique (ssRNA)
RNA: GGGAGUUCUACAGUCCGACGAUCUGGACCAGGGCUAGAAUGGGGAUUUCAGGUUUCUAUGAGCCUCCCCAUUACCCCUAAAGUAGAACAUUUUUUAAAUUGUGUUGCCACCACUUCUAAAAAUUUAGCAAUAUUAGAAUAGGACAACAGAGGAUUGAGCAUCA
B19: chr19:34469546:34469571:+|3pUTR|ENSG00000126261|msi1_unk|FALSE|overlapping (ssRNA)
RNA: GGGAGUUCUACAGUCCGACGAUCGUUGCCUUUUUAAUGUAAAUACCCGUAGGUAUCAUUAAUAGUUUCAAAAUAUUGUGGUUUAGUAAAGUUGAUACCUGGUUAUAAAUAUUAUGCCUUUAUUUUUGGCUAGAAGAAGAAUUACAACAGAGGAUUGAGCAUCA
B20: chr17:29548703:29548809:+|3pUTR|ENSG00000160551|unk|FALSE|bound_elsewhere (ssRNA)
RNA: GGGAGUUCUACAGUCCGACGAUCAGCACUUGUGAGUGAAAAAUCAUGUAAUUAUCUGUAAAUAUGUAGCUAACAAAUUGACCUAGUUUCUGUAUUUUUUUGUUUUUGUACUAAAGUUUAUAGGUCUGUGCCAGCUAGAGAGAACAACAGAGGAUUGAGCAUCA
B21: chr15:67202635:67202736:-|3pUTR|ENSG00000103591|msi1|FALSE|unique (ssRNA)
RNA: GGGAGUUCUACAGUCCGACGAUCUGCCAAAAUUGCCCUUAUCAUGUUGGCUGCCUGACUUGUUUAUAGGGUCCCCUUAAUUUUAGUUUUUAGUAGGAGGUUAAGGAGAAAUCUUUUUUUUCCUCAGUAUAUUGUAAGAGAGUGCAACAGAGGAUUGAGCAUCA
B22: chr16:785952:786377:-|CDS|ENSG00000007376|control|control|control (ssRNA)
RNA: GGGAGUUCUACAGUCCGACGAUCCAGUCGCUGGACCAGCUCGUGCAGGCCUUACGGGCCACCCCCGACCCUGACCCCGAGGAUAGGGGCCCCAGGCCAGGCAGCCCCUCCGCACUCCUGCCUGGGCCCGGCCGGCCUCCUCCACAACAGAGGAUUGAGCAUCA

target: T1, UNK ZnF1-6 (called full-length); test: nsRBNS (natural sequence RNA bind-n-seq); RBNS binding buffer (assumed for nsRBNS): 25 mM Tris pH 7.5, 150 mM KCl, 3 mM MgCl2, 0.01% Triton X-100, 500 ug/ml BSA, 20 U/ml SUPERase-In, 4 C; UNK is unkempt and MSI1 is Musashi-1; names of the RNAs are library labels; protein concentration not given here; high values mean tight binding

Binder | binding signal [enrichment R]
B1 | 0.678
B2 | 1.86
B3 | 6.24
B4 | 3.69
B5 | 15.5
B6 | 1.12
B7 | 2.66
B8 | 0.633
B9 | 0.605
B10 | 0.924
B11 | 0.291
B12 | 1.68
B13 | 19.7
B14 | 0.789
B15 | 0.843
B16 | 0.698
B17 | 11.6
B18 | 13.9
B19 | 9.94
B20 | 6.33
B21 | 15.9
B22 | 0.526
